Measurements reported in the supplement of paper PMC6555819.

Experiments:
Experiment in all cases: PBM binding z-score (relative to random genomic background probes); higher = stronger binding; sequences stand for … in GC…GCGATTGACAGCGTAGAATGAAGG
[1] = system: FXR:RXRa (NR concentration 270 nM, RXRa partner concentration 90 nM)
In short: (§1)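 For binding z-scores, the reference was random background probes on custom Agilent 4×180K protein-binding microarrays. These arrays were incubated 1 h with ligand-free nuclear receptor dimers in PBS pH 7.4, 2% milk, 0.02% Triton X-100, 1 mM DTT, 0.2 mg/mL BSA and 0.4 mg/ml salmon testes DNA. Fluorescence was scanned after antibody detection of each partner (one per run) and regression-normalized.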

[2] = system: LXRa:RXRa (NR concentration 270 nM, RXRa partner concentration 90 nM)
In short: as §1

[3] = system: LXRa homodimer (NR concentration 270 nM)
In short: as §1

[4] = system: LXRb:RXRa (NR concentration 270 nM, RXRa partner concentration 90 nM)
In short: as §1

[5] = system: LXRb homodimer (NR concentration 270 nM)
In short: as §1

[6] = system: PPARa:RXRa (NR concentration 270 nM, RXRa partner concentration 90 nM)
In short: as §1

[7] = system: PPARg:RXRa (NR concentration 180 nM, RXRa partner concentration 90 nM)
In short: as §1

[8] = system: PPARg:RXRa 270nM:90nM, anti-RXR (NR concentration 270 nM, RXRa partner concentration 90 nM)
In short: as §1

[9] = system: PPARg:RXRa 30nM:10nM, anti-RXR (NR concentration 30 nM, RXRa partner concentration 10 nM)
In short: as §1

[10] = system: PPARg:RXRa 90nM:30nM, anti-RXR (NR concentration 90 nM, RXRa partner concentration 30 nM)
In short: as §1

[11] = system: PPARg:RXRa DBDmut IVT, anti-RXR (DBD mutation: RXRa K156A/R161A, NR concentration 270 nM, RXRa partner concentration 90 nM)
In short: as §1

[12] = system: PPARg:RXRa IVT, anti-PPARg (NR concentration 270 nM, RXRa partner concentration 90 nM)
In short: as §1

[13] = system: PPARg DBDmut:RXRa IVT, anti-PPARg (DBD mutation: PPARg1 K132A/R137A, NR concentration 270 nM, RXRa partner concentration 90 nM)
In short: as §1

[14] = system: PPARg DBDmut IVT, anti-PPARg (DBD mutation: PPARg1 K132A/R137A, NR concentration 270 nM)
In short: as §1

[15] = system: PPARg homodimer (NR concentration 180 nM)
In short: as §1

[16] = system: PXR:RXRa (NR concentration 270 nM, RXRa partner concentration 90 nM)
In short: as §1

[17] = system: PXR homodimer (NR concentration 270 nM)
In short: as §1

[18] = system: RARa:RXR (NR concentration 270 nM, RXRa partner concentration 90 nM)
In short: as §1

[19] = system: RARa homodimer (NR concentration 270 nM)
In short: as §1

[20] = system: RARb:RXRa (NR concentration 270 nM, RXRa partner concentration 90 nM)
In short: as §1

Sequence	PBM binding z-score [1]	PBM binding z-score [2]	PBM binding z-score [3]	PBM binding z-score [4]	PBM binding z-score [5]	PBM binding z-score [6]	PBM binding z-score [7]	PBM binding z-score [8]	PBM binding z-score [9]	PBM binding z-score [10]	PBM binding z-score [11]	PBM binding z-score [12]	PBM binding z-score [13]	PBM binding z-score [14]	PBM binding z-score [15]	PBM binding z-score [16]	PBM binding z-score [17]	PBM binding z-score [18]	PBM binding z-score [19]	PBM binding z-score [20]
TGACCAAGGTGAAGGTCGTTGATCCCTCTGTAGA	2.13	1.77	-0.327	1.57	-1.14	2.49	2.18	3.17	0.953	2.49	1.27	2.71	-0.305	-0.387	0.818	1.26	-0.313	1.8	-0.922	2.11
CGTCCAAGGTCATAGGAGGTCAGTGCAGACAGAT	7.64	7.34	5.11	6.24	1.16	5.7	5.88	5.67	2.19	4.56	3.55	4.57	0.589	1.49	4.86	6.81	4.62	6.21	2.75	5.33
AGAACCAGGGCAATGAGTTGATAGCACGGGTGGC	-0.133	-0.319	-0.429	-0.657	-0.564	0.717	1.19	0.451	-0.539	0.047	2.95	2.68	0.333	-0.225	-0.0189	0.171	0.97	-0.324	-0.0861	0.985
CGAACGAGGGCATGAGTTGATAGCAAATGCCGAT	0.545	0.339	-0.654	0.279	-0.902	1.71	1.35	1.57	0.0506	0.976	3.29	2.03	-0.334	-0.825	-0.0859	0.562	-0.209	0.5	-0.431	2.11
ACAGACAGGTGATGAAGGTAAATCAGGCTATCAT	-0.0911	-0.136	-0.0858	0.169	-0.557	0.252	0.707	0.0594	-0.0828	-0.0561	-0.0404	0.544	0.329	0.144	0.185	-0.214	-0.0702	0.248	0.26	0.21
GCATGTAGATCAAGGTTAAGAAAGACTAAGCTAA	0.0428	0.684	-0.386	0.504	-0.805	1.47	1.33	2	0.418	1.55	1.08	0.797	-0.718	-0.329	-0.173	0.293	-0.179	0.536	-0.356	0.552
